# Data from the supplement of paper PMC5407854, “Inhibitor of ppGalNAc-T3-mediated O-glycosylation blocks cancer cell invasiveness and lowers FGF23 levels” (eLife, 2017).
# In all, about 1,700 compounds were measured (“T2 sensor activation Q score (MG/GFP ratio z-score vs DMSO controls)”: median about 0.3, highest 2% from about 1.9 on). What follows is part of a selection rich in the highest values, with near analogues and random picks from the rest.
# System: ppGalNAc-T2 sensor
# Assay: T2 sensor activation Q score (MG/GFP ratio z-score vs DMSO controls) (SD units); higher = more sensor activation (inhibition of ppGalNAc-T2 glycosylation)
# Details: HEK293 sensor cells; 10 µM; 6 h
# Experimental: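 Cells were treated with compound at 10 uM for 6 h, then MG/GFP ratio was read by flow cytometry (10,000 cells per well, duplicate wells). Q = (R - R_neg)/SD_neg relative to DMSO vehicle controls; the signal rises when the glycosyltransferase is inhibited.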
row,Compound,T2 sensor activation Q score
1,NC(N)=N/N=C\c1c(Cl)cccc1Cl,0.25
2,Cc1nc(N)nc(Nc2ccc(C#N)cc2)c1Br,2.35
3,NC(=O)c1ccccc1OCC(=O)Nc1ccc(Cl)c(Cl)c1,0.1
4,CCOC(=O)Cc1cc(=O)c2cc(C)ccc2[nH]1,0.8
5,Cn1c(=O)c2c(nc(Cc3ccccc3)n2C)n(C)c1=O,1.35
6,CCSc1nc(=S)cc(C)[nH]1,-0.1
7,Cn1c2c(sc1=O)CCC2,-0.4
8,Cc1ccc(Nc2n[nH]c(=S)s2)cc1F,-0.95
9,Cc1ccc(S(=O)(=O)Oc2cc(N)c3c(n2)CCC3)cc1,0.3
10,CCCCCCCCC(=O)c1c(OC)oc(C=O)cc1=O,0.5
11,CC(C)=NNc1ncnc2nc[nH]c12,1.25
12,Nc1o[nH]c(=O)c1C1CCCCC1,-0.8
13,FC(F)(F)c1cccc(OCC2CNC(=S)O2)c1 (stereo not given),0.65
14,CN(C)c1ccc(/C=C(\C#N)C(=O)c2ccccc2)cc1,-0.3
15,CCOCc1cc(=O)[nH]c(SC)n1,-0.05
16,CC1=CN2C(c3cccc([N+](=O)[O-])c3)=NON(c3ccc(C)cn3)C2C=C1 (stereo not given),0.85
17,CCOC(=O)N1C/C(=C\c2ccccc2)C(=O)/C(=C/c2ccccc2)C1,2.95
18,Oc1ccc2ccccc2c1N=Nc1nccs1,0.9
19,NC(=O)C1=C(N)c2ccccc2C1c1ccccc1 (stereo not given),1.4
20,Nc1cc(N)nc(CS)n1,1.45
21,C1COCCN1.O=C(O)C(C=C(Cl)Cl)N1CCOCC1 (stereo not given),2.65
22,Cc1ccc(S(=O)(=O)CCOC(=O)CNC(=O)OCc2ccccc2)cc1,-0.1
23,COc1cc(-c2ccc(Nc3ccccc3C(=O)O)c(OC)c2)ccc1Nc1ccccc1C(=O)O,-0.5
24,CC1=NCC(C)c2ccccc21 (stereo not given),3.25
25,CCOP(=O)(OCC)/C(C#N)=C/c1ccc(-c2ccc(F)cc2F)o1,-0.9

row,Compound,T2 sensor activation Q score
1,O=C(Nc1ccc(Nc2ccccc2)cc1)Nc1ccccc1Cl,-1.35
2,CN1CCC=C(C(=O)N2c3ccccc3Sc3ccc(Cl)cc32)C1,0.25
3,CN(C)c1ccc(/C=N\NC(=O)c2cnc3ccccc3c2)cc1,-0.3
4,N#CC1C(=O)NC(=O)C(C#N)C12CCCC(C(F)(F)F)C2 (stereo not given),0.45
5,CCC(=Cc1ccc(CC)cn1)CC,1.85
6,CCOC(=O)C(=O)C1C(=O)Nc2ccccc21 (stereo not given),1.15
7,CSC(=O)NC(=O)NC(=O)c1ccc([N+](=O)[O-])cc1,1.05
8,Cc1cc(=O)oc2cc(OS(C)(=O)=O)ccc12,1.2
9,COc1ccc(C(=S)N2CCN(c3ccccc3C)CC2)cc1,-0.85
10,CS/C(=C\c1ccc(C(=O)c2ccc(C)cc2)n1C)[S+](C)[O-] (stereo not given),5.35
11,C(=C\c1ccccn1)/c1ccccn1,2.1
12,O=C(c1ccccc1)c1ccc(-c2ccc(O)cc2)cc1,1.55
13,c1ccc2[nH]c(-c3ccncc3)nc2c1,-1.1
14,CCN1CCCCC(=NO)C(=NO)CCCC1,1.05
15,C=C1SC(=Nc2c(C)cccc2Cl)N(C(=O)c2sc3ccccc3c2Cl)C12CCCCC2,1.1
16,OC(c1cc(-c2ccc(C(F)(F)F)cc2)nc(C(F)(F)F)c1)C1CCCCN1 (stereo not given),0.5
17,c1ccc2c(c1)nnn2-c1ccncc1,-0.1
18,O=C1Cc2cccc(=O)c(O)c2C(=O)O1,0.1
19,Nc1ccn(C2OC(CCl)C(O)C2O)c(=O)n1 (stereo not given),-0.65
20,CC(=O)c1c(O)c(C)c(O)c2c1OC1=CC(=O)/C(=C(/C)N)C(=O)C12C (stereo not given),-1.2
21,CCCCSc1cc(=O)[nH]c(N)n1,1.85
22,CCOC(=O)Nc1ccc2nc(N3CCCCCC3)sc2c1,0.95
23,C=C(C)C(=O)Oc1ccc(N=Nc2ccc(C)cc2)ccc1=O,1.1
24,Cc1cc(/C=C2\SC(=S)NC2=O)cc(C)c1O,0.35
25,CCOC(=O)C(C)c1c(C(=O)c2ccc(C)nc2)c2ccccc2n1C (stereo not given),0.9

row,Compound,T2 sensor activation Q score
1,CSc1ncc2[nH]c(C(O)c3ccccc3)nc2n1 (stereo not given),-0.45
2,NS(=O)(=O)c1cc2c(cc1Cl)NC(CC1CCCC1)NS2(=O)=O (stereo not given),0.8
3,C#CC1(N2CCCCC2)CCCCC1,0.8
4,Nc1cc(Nc2ccc(Br)cc2)nc(N)n1,0.6
5,O=C1C=CC(=O)N1c1ccc(I)cc1Cl,-0.45
6,Cc1cc(=O)n2[nH]c(-c3ccc(C(C)(C)C)cc3)cc2n1,0.15
7,N#CC(c1ccccc1)C(C/C(=N\O)c1ccccc1)c1ccccc1 (stereo not given),-0.8
8,CCOC(=O)CCCN(c1[nH]c(C)c(C)c1C#N)S(=O)(=O)c1ccc(C)cc1,1.05
9,C#CCSc1n[nH]c(-c2ccco2)n1,1.7
10,Oc1ccc(-c2nc3ccccc3s2)c(O)c1,0.2
11,Nc1ccc(SCc2nc3cccc4c3n2CCC4)cc1,0.35
12,COc1ccc2nc3cc(Cl)ccc3c(Nc3cc(C(C)C)c(O)cc3C)c2c1,0.55
13,Cn1c(=O)c2[nH]c(N3CCCCC3)nc2n(C)c1=O,2.15
14,S=c1nc[nH]c2c1ncn2C1CCCC1,1.4
15,OC[C@@H]1CCC[C@H](n2cnc3c(=S)nc[nH]c32)O1,0.75
16,Cc1cc(-n2cnc3c(=O)[nH]cnc32)ccc1N,1.35
17,O=C(O)c1cc(O)ccc1N=Nc1ccccc1,1.55
18,O=C(Oc1ccccc1)N(c1ccccc1)c1ccccc1,0.35
19,Nc1nnc(-c2cccnc2)s1,0.6
20,Clc1ccc2nc3ccccc3cc2c1,1.3
21,CC(=O)NC1=C/C(=C\[N+](=O)[O-])C=C1O,-0.65
22,C/C(=N/O)[C@H]1CC[C@H]2[C@@H]3CC[C@@H]4C/C(=N\O)CC[C@]4(C)[C@H]3[C@@](C)(O)C[C@]12C,0.5
23,Cc1ccc(S(=O)(=O)NC(=O)Nc2nccs2)cc1,-1.2
24,O=C(Nc1cccc(-c2nc3ccccc3[nH]2)c1)c1ccc(C(=O)Nc2cccc(-c3nc4ccccc4[nH]3)c2)cc1,3
25,NC(=O)c1ccccc1NC(=O)COc1ccc(Cl)cc1,-0.45
